Growth data for 8 compounds are collected here from PubChem BioAssay (NCI).

What all share (assay): NCI-60 one-dose screen, 48 h (100 = growth as untreated, 0 = no growth, -100 = all killed)
Common to all, as to settings: 10 µM unless noted

The subject of experiment [1] is DU-145 prostate.
For experiment [2], the system named is K-562 leukemia.
Experiment [3] has as its system MALME-3M melanoma.
Experiment [4] concerns MDA-MB-231 breast.
Experiment [5] relates to RXF 393 renal.
Experiment [6] concerns SF-268 CNS.
The subject of experiment [7] is SF-295 CNS.
Experiment [8] deals with SF-539 CNS.
In experiment [9] the test system is UACC-257 melanoma.
The subject of experiment [10] is M14 melanoma.
Experiment [11] concerns HT29 colon.
Experiment [12] relates to SNB-75 CNS.
Experiment [13] deals with SNB-19 CNS.
The test system of experiment [14] is U251 CNS.
In experiment [15] the test system is PC-3 prostate.
Experiment [16] deals with SK-MEL-5 melanoma.
In experiment [17] the test system is UACC-62 melanoma.
Experiment [18] has as its system LOX IMVI melanoma.
The subject of experiment [19] is SK-MEL-28 melanoma.
The subject of experiment [20] is HCT-15 colon.

Molecules are shown by their SMILES. About 83,000 compounds went through this panel and 20% of them were active in at least one assay; those are over-represented in the sample as a whole.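 A percent growth of 40 corresponds to 60% growth inhibition; 0 means no net growth; -100 means all cells died. Active threshold: below 10.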 A number with no mark means an inactive call. Active and inactive are the calls of the source.

With `O=C1COCCN1c1ccc(NCc2cn(Cc3ccc(F)cc3)c3ccccc23)cc1`, the growth in experiment [1] is 81.6%; in [2], 27.7%; in experiment [3], 61.5%; in [4], 85.3%; in [5], -3.08% (active); in experiment [6], 96.2%. The growth in experiment [7] is 44.1%; in [8], 92.1%; in [9] it was 27.9%; in experiment [10], 72.7%; in [11], 34.8%; in [12], 65.3%. Moreover, the growth in experiment [13] was 92.2%; in [14], 55.9%; in [15], 93.3%; in [16], 27.3%; in experiment [17], -65.8% (active); in [18] it was 83.9%. Moreover, the growth in experiment [19] is 87.6%.

Turning to `COc1ccc(NCc2cn(-c3ccc(C(=O)O)cc3)nc2-c2ccc(C(=O)O)cc2)cc1C(F)(F)F`, the growth in [1] was 96.3%; in [2] it was 111%; in [3], 77.9%; in experiment [4], 81.8%; in [5], 89.8%; in experiment [6], 99.3%. Also, the growth in [7] is 97.2%; in experiment [8], 86.7%; in experiment [9] it was 100%; in experiment [10] it was 96.9%; in [11] it was 101%; in experiment [12], 84%. For the same compound, the growth is 96.4% in [13]; 93.7% in experiment [14]; 102% in experiment [15]; 94.8% in experiment [16]; 94.3% in [17]; 97.3% in experiment [19].

For the compound `C=C(C)[C@@H]1CC[C@]2(COC(=O)c3ccccc3C(=O)O)CC[C@]3(C)[C@H](CC[C@@H]4[C@@]5(C)CC[C@H](OC(=O)c6ccccc6C(=O)O)C(C)(C)[C@@H]5CC[C@]43C)[C@@H]12`, the growth in experiment [1] was 29.7% [100 µM]; in experiment [2], 44.7% [100 µM]; in experiment [3], 30.7% [100 µM]; in experiment [4], -26.2% [100 µM] (active); in experiment [5], -21.9% [100 µM] (active); in [6], 18% [100 µM]. The growth in experiment [7] is 10.2% [100 µM]; in [8], 10.6% [100 µM]; in [9], 92.9% [100 µM]; in [20] it was 18.1% [100 µM]; in experiment [11] it was 64.3% [100 µM]; in experiment [12], -20.7% [100 µM] (active). In addition, the growth in experiment [13] was 4.01% [100 µM] (active); in experiment [14], 4.32% [100 µM] (active); in experiment [15], 16.2% [100 µM]; in experiment [16] it was 11.9% [100 µM]; in experiment [18] it was 11.2% [100 µM]; in [19], 31.3% [100 µM].

`O=C(CCNCc1ccccc1)c1ccccc1`: the growth in experiment [1] was 105%; in experiment [2], 108%; in experiment [3], 104%; in [4], 121%; in experiment [5] it was 116%; in [6], 108%. The growth in experiment [7] was 90%; in experiment [8], 98.1%; in [9] it was 102%; in experiment [20], 106%; in experiment [11], 106%; in experiment [12], 109%. Moreover, the growth in experiment [13] was 114%; in [14], 101%; in experiment [15] it was 106%; in experiment [16] it was 99%; in experiment [17], 97.5%; in [18] it was 105%. Also, the growth in experiment [19] was 113%.

Take `COc1ccc(C2=C(c3cn(C)c4ccccc34)C(=O)OC2)cc1OC`: the growth in [1] is 48.7%; in experiment [2] it was 18%; in experiment [3], 35.4%; in experiment [4], 49.8%; in experiment [5], -7.01% (active); in experiment [6], 52.1%. Besides, the growth in [7] was 23%; in experiment [8], -12.2% (active); in experiment [9] it was 79.7%; in experiment [20], 23.7%; in experiment [11] it was 6.9% (active); in experiment [12] it was -29.3% (active). In addition, the growth is 38.3% in experiment [13]; 35.1% in [14]; 21.3% in experiment [15]; 16.4% in experiment [16]; 26.8% in experiment [17]; 49.6% in experiment [18]. The growth in experiment [19] was 69.9%.

As to `COC(=O)C(=Cc1ccccc1[N+](=O)[O-])C(=O)OC`, the growth in [1] was -45.6% (active); in experiment [2], -12% (active); in [3] it was 25.2%; in experiment [4] it was 48%; in experiment [5], -29.1% (active); in experiment [6] it was 0.377% (active). Moreover, the growth in experiment [7] is 97.1%; in [8] it was 58.1%; in experiment [9] it was 57.1%; in experiment [20], 19.8%; in experiment [11] it was 21.3%; in experiment [12], 33.5%. The growth in experiment [13] is 88.9%; in [14], 23.7%; in experiment [15] it was 40.4%; in [16], 49.1%; in [18], 10.7%; in [19], 36.4%.

For `CC1=C/C(=C(\c2cc(C)c(O)c(C(=O)O)c2)c2c(Cl)cccc2Cl)C=C(C(=O)O)C1=O`, the growth in experiment [1] was 118%; in experiment [2] it was 114%; in experiment [3], 88.3%; in experiment [4], 99.9%; in [5], 120%; in experiment [6] it was 104%. The growth in experiment [7] was 100%; in experiment [8], 100%; in experiment [9], 106%; in experiment [20], 105%; in experiment [11], 97.8%; in experiment [12] it was 90.3%. Also, the growth is 91.3% in experiment [13]; 104% in experiment [14]; 89% in experiment [15]; 100% in experiment [16]; 94.9% in experiment [17]; 95.7% in experiment [18]. Moreover, the growth in [19] is 116%.

For `CCN(CC)c1ccc(/C=C/c2ccc3cc(C)ccc3[n+]2CC)cc1`, the growth is 20.1% in experiment [1]; 6.51% (active) in [2]; -2.01% (active) in experiment [3]; 21.3% in [4]; 11.8% in experiment [5]; 27.7% in experiment [6]. Further, the growth in experiment [7] is -22% (active); in [8], 11.5%; in [9], -19% (active); in [20], 13.3%; in experiment [11], -14.4% (active); in experiment [12] it was 7.55% (active). For the same compound, the growth in experiment [13] was 24.8%; in experiment [14], 9.59% (active); in experiment [15], -0.319% (active); in experiment [16] it was -97.5% (active); in [17], 1.47% (active); in experiment [18] it was -8.32% (active). For the same compound, in experiment [19], the growth is 2.66% (active).
